From PubChem BioAssay (NCI)
The panel holds about 83,000 compounds, 20% with a hit somewhere; the sample as a whole holds those more often.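 Cells were grown in 96-well plates and exposed to the test compound at a single concentration for 48 hours; results are reported as percent growth, with values below 10 considered active.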 Active and inactive are the calls of the source.

Key:
Test in all cases: NCI-60 one-dose screen, 48 h (100 = growth as untreated, 0 = no growth, -100 = all killed)
Conditions in all cases: 10 µM unless noted
SR leukemia = test system: SR leukemia
RPMI-8226 leukemia = test system: RPMI-8226 leukemia
OVCAR-5 ovarian = test system: OVCAR-5 ovarian
OVCAR-4 ovarian = test system: OVCAR-4 ovarian
SK-OV-3 ovarian = test system: SK-OV-3 ovarian
IGROV1 ovarian = test system: IGROV1 ovarian
OVCAR-3 ovarian = test system: OVCAR-3 ovarian
HS 578T breast = test system: HS 578T breast
NCI/ADR-RES ovarian = test system: NCI/ADR-RES ovarian
T-47D breast = test system: T-47D breast
BT-549 breast = test system: BT-549 breast
MDA-MB-435 melanoma = test system: MDA-MB-435 melanoma
SW-620 colon = test system: SW-620 colon
MCF7 breast = test system: MCF7 breast
HCT-116 colon = test system: HCT-116 colon
HCC-2998 colon = test system: HCC-2998 colon
KM12 colon = test system: KM12 colon
OVCAR-8 ovarian = test system: OVCAR-8 ovarian

Measured: growth

Oc1ccc(CSc2nnc(-c3ccc(Cl)cc3)n2-c2ccccc2)c2cccnc12
inactive: SR leukemia 31% | RPMI-8226 leukemia 16.4% | OVCAR-5 ovarian 57.7% | OVCAR-4 ovarian 38% | SK-OV-3 ovarian 32.6% | IGROV1 ovarian 24.2% | OVCAR-3 ovarian 25.3% | HS 578T breast 25.8% | T-47D breast 48.9% | BT-549 breast 35.7% | MDA-MB-435 melanoma 17.1% | SW-620 colon 23.9% | HCT-116 colon 13.3% | HCC-2998 colon 32.8% | KM12 colon 21.3%
active: NCI/ADR-RES ovarian 4.53% | MCF7 breast 9.16%

O=S(=O)(Nc1cccc2ccccc12)c1ccc(-c2cnc(C3CC3)o2)cc1
active: OVCAR-3 ovarian 7.12% | NCI/ADR-RES ovarian 7.22% | MDA-MB-435 melanoma -39.9%
inactive: SR leukemia 21.2% | OVCAR-8 ovarian 28.5% | OVCAR-5 ovarian 42.6% | OVCAR-4 ovarian 64.1% | SK-OV-3 ovarian 71.3% | IGROV1 ovarian 23.4% | HS 578T breast 39.1% | T-47D breast 62.4% | BT-549 breast 21.3% | SW-620 colon 24.6% | MCF7 breast 22% | HCT-116 colon 12.4% | HCC-2998 colon 21.3% | KM12 colon 10.7%

CS(=O)(=O)Nc1cc(-c2ccc3ncc(C#N)c(NCc4ccccc4O)c3c2)cnc1Cl
inactive: OVCAR-5 ovarian 21.7% | OVCAR-4 ovarian 14.1% | NCI/ADR-RES ovarian 42.4% | T-47D breast 13% | KM12 colon 10%
active: SR leukemia 6.89% | OVCAR-8 ovarian 8.27% | SK-OV-3 ovarian -5.88% | IGROV1 ovarian -41.8% | OVCAR-3 ovarian 3.31% | HS 578T breast -17.9% | BT-549 breast -10% | MDA-MB-435 melanoma 5.99% | SW-620 colon 9.16% | MCF7 breast 1.5% | HCT-116 colon 2.58% | HCC-2998 colon -1.75%

COc1cc(-c2nnc(SCc3ccc(O)c4ncccc34)n2-c2ccccc2)cc(OC)c1OC
inactive: SR leukemia 15.5% | OVCAR-5 ovarian 33.2% | BT-549 breast 12.8% | MDA-MB-435 melanoma 10.8% | SW-620 colon 10.3% | HCC-2998 colon 22.1% | KM12 colon 14%
active: RPMI-8226 leukemia 3.25% | OVCAR-4 ovarian 6.79% | SK-OV-3 ovarian 1.71% | IGROV1 ovarian 8.92% | OVCAR-3 ovarian 6.44% | NCI/ADR-RES ovarian 0.665% | T-47D breast -0.917% | MCF7 breast 2.01% | HCT-116 colon 5.72%

COc1ccc(N2CCN(C3=C(Cl)C(=O)C(C)=C(C)C3=O)CC2)cc1
inactive: SR leukemia 78.6% | OVCAR-8 ovarian 100% | OVCAR-5 ovarian 110% | OVCAR-4 ovarian 99.7% | SK-OV-3 ovarian 96.7% | IGROV1 ovarian 103% | OVCAR-3 ovarian 113% | HS 578T breast 103% | NCI/ADR-RES ovarian 101% | T-47D breast 30% | BT-549 breast 117% | MDA-MB-435 melanoma 105% | SW-620 colon 113% | MCF7 breast 92.1% | HCT-116 colon 99.3% | HCC-2998 colon 111% | KM12 colon 107%

COc1ccc2c(c1)Oc1nc(N)c(C#N)c(N)c1C2Sc1ccc(C)cc1 (centres undefined)
active: SR leukemia 0.429% | IGROV1 ovarian -76.5% | OVCAR-3 ovarian -77.1% | NCI/ADR-RES ovarian 5.39% | T-47D breast -31.6% | MDA-MB-435 melanoma -8.09% | SW-620 colon -49.5% | MCF7 breast -77.7% | HCT-116 colon -69.1% | HCC-2998 colon -64.2%
inactive: OVCAR-8 ovarian 12.7% | OVCAR-5 ovarian 15.9% | OVCAR-4 ovarian 15.1% | SK-OV-3 ovarian 86.4% | HS 578T breast 14.8% | BT-549 breast 68.4% | KM12 colon 52.5%

Clc1ccc(N/N=c2/oc3ccccc3cc2-c2cc3ccccc3[nH]2)cc1
inactive: SR leukemia 90.8% | OVCAR-8 ovarian 62.3% | OVCAR-5 ovarian 83.4% | OVCAR-4 ovarian 69.5% | SK-OV-3 ovarian 89.6% | IGROV1 ovarian 57.2% | OVCAR-3 ovarian 47.7% | HS 578T breast 103% | NCI/ADR-RES ovarian 78.5% | T-47D breast 40.4% | BT-549 breast 80.3% | SW-620 colon 78.7% | MCF7 breast 53.3% | HCT-116 colon 66.9% | HCC-2998 colon 95.6% | KM12 colon 58.1%
active: MDA-MB-435 melanoma -71.4%

C=CCn1c(-c2nc3ccc(C(=C(C#N)C#N)c4ccccc4)cc3[nH]2)cc2cc(Br)ccc21
active: MCF7 breast 0.939%
inactive: SR leukemia 50.5% | RPMI-8226 leukemia 35.7% | OVCAR-5 ovarian 77.5% | OVCAR-4 ovarian 54.5% | SK-OV-3 ovarian 63.9% | IGROV1 ovarian 65.1% | OVCAR-3 ovarian 51.2% | HS 578T breast 64.4% | NCI/ADR-RES ovarian 54.2% | T-47D breast 43% | BT-549 breast 71.3% | SW-620 colon 61.2% | HCT-116 colon 27.4% | HCC-2998 colon 61.2% | KM12 colon 34.1%
